# PubChem BioAssay AID1508633 (National Center for Advancing Translational Sciences (NCATS), 2021)
# Inconclusive results are not listed. Activity calls are given as the source filed them. The call rests on the fitted dose curve; in most records, active means well fitted inhibition curve with a large enough effect; inconclusive means small, poorly fitted or top-dose-only effect; inactive means no such curve, though single readings can be large or run the other way.
# Test system: zebrafish ABCB5 (Abcb5) multidrug transporter
# Assay: qHTS for characterization and localization of zebrafish homologs of the human ABCB1 multidrug transporter: ABCB5 transfected cells
# Settings: CellTiter-Glo luminescence viability, 72 h; series mostly up to 46.1 µM
# Description: The zebrafish has emerged as a potential model to study the blood-brain barrier (BBB) given its similarities with mammalian systems. However, little information has been available with regard to homologous ATP-binding cassette transporters expressed at the zebrafish BBB. Two transporters that are highly expressed at the human BBB are P-glycoprotein (P-gp, encoded by the ABCB1 gene) and ABCG2 (encoded by the ABCG2 gene). In this study, we focus on characterization of P-gp homologs in the zebrafish, which has two genes that are homologous to human ABCB1 - abcb4 and abcb5. We generated stably-transfected cell lines to determine their substrate specificities. […] Zebrafish abcb4 also colocalized with claudin 5 expression in brain endothelial cells.
# A high-throughput screen was performed as previously described on empty vector transfected cells, P-gp-overexpressing MDR-19 cells and cells transfected with full-length zebrafish abcb4 (ZF Abcb4) or abcb5 (ZF Abcb5). Briefly, cells were plated into 1536-well plates at a density of 500 cells/well in 5 uL media. P-gp substrate compounds (approximately 90) selected from our previous study were then added at varying concentrations using a 1536-head pin tool (Kalypsis, San Diego, CA) and plates were incubated at 37C in 5% CO2 for 72 h. CellTiter-Glo reagent (Promega) was dispensed into the wells, incubated for 5 min and luminescence was read on a ViewLux instrument (Perkin-Elmer).
# Cytotoxic compounds were defined as those that yielded a curve class of -1.1, -1.2, -2.1, -2.2, -2.3, or -2.4, a maximum response of >50% and an AC50 of < 10 uM. All compounds from screening analysis were tested in Vector (empty vector control), MDR-19 (P-gp overexpressing), zebrafish abcb4 (ZF Abcb4) and abcb5 (ZF Abcb5) expression cell lines.
# 1. Tobie D Lee, Olivia W Lee, Kyle R Brimacombe, Lu Chen, Rajarshi Guha, Sabrina Lusvarghi, Bethilehem G Tebase, Carleen Klumpp-Thomas, Robert W Robey, Suresh V Ambudkar, Min Shen, Michael M Gottesman, Matthew D Hall. A High-Throughput Screen of a Library of Therapeutics Identifies Cytotoxic Substrates of P-glycoprotein. Mol Pharmacol. 2019, Nov;96(5):629-640.
row,SMILES,Potency
1,CCCCc1nc2cc(C=CC(=O)NO)ccc2n1CCN(CC)CC,7.43 µM (active)
2,CN(C)c1ccc(C(=C2C=CC(=[N+](C)C)C=C2)c2ccc(N(C)C)cc2)cc1,0.935 µM (active)
3,Cc1ccc(C(=O)N(CCCN)C(c2nc3cc(Cl)ccc3c(=O)n2Cc2ccccc2)C(C)C)cc1 (stereo unspecified),23.5 µM (active)
4,C[C@@]12O[C@@H](C[C@]1(O)CO)n1c3ccccc3c3c4c(c5c6ccccc6n2c5c31)CNC4=O,5.26 µM (active)
5,Oc1ccc(-c2ccc(-c3cc(Nc4cccc(CNC5CC5)c4)n[nH]3)cc2)c(O)c1,5.26 µM (active)
6,CC(C)C[C@H](NC(=O)[C@H](CCc1ccccc1)NC(=O)CN1CCOCC1)C(=O)N[C@@H](Cc1ccccc1)C(=O)N[C@@H](CC(C)C)C(=O)[C@@]1(C)CO1,0.166 µM (active)
7,COc1cc2ncn(-c3cc(OCc4ccccc4C(F)(F)F)c(C(N)=O)s3)c2cc1OC,6.79 µM (active)
8,CC(C)C[C@H](NC(=O)[C@@H](NC(=O)c1cccc(-c2ccccc2)n1)[C@@H](C)O)B(O)O,0.118 µM (active)
9,CC[n+]1c(-c2ccccc2)c2cc(N)ccc2c2ccc(N)cc21,11.8 µM (active)
10,CC(NCc1ccc2c(c1)nc(NC(=O)c1ccc(-c3cn[nH]c3)s1)n2CC(C)(C)O)C(C)(C)C (stereo unspecified),3.72 µM (active)
11,CN(C)C1CCN(C(=O)c2ccc(NC(=O)Nc3nc(N4CCOCC4)nc(N4CCOCC4)n3)cc2)CC1,4.69 µM (active)
